This passage reports Inhibition results from ChEMBL document CHEMBL1157539, “Thousands of chemical starting points for antimalarial lead identification” (Nature, 2010).

The test system of the experiment is HepG2. Briefly: GSK_TCMDC: Percent inhibition of human HepG2 cell line. Test compounds present at 10uM. The format is functional.
As a reminder, the Inhibition is the share of the control response that was lost under treatment. A high value points to a strong effect. As to `Cc1cc(NCCC(=O)NCc2cccc(F)c2)nc(NCCc2ccc(F)cc2)n1.O=C(O)C(F)(F)F`, the Inhibition was 0%.

Turning to `CCc1c(C)c2ccc3c(c2oc1=O)CN(CCc1ccc(F)cc1)CO3`, the Inhibition is reported as 0%.

Consider `Cc1cccc2nc(-c3ccc(-c4ccc(CNCCCN5CCCC5=O)cc4)s3)[nH]c12.O=C(O)C(F)(F)F`, for which the Inhibition is 17%.

As for `COc1ccc2nccc([C@@H](O)CN3CCC(NCc4ccc5c(n4)NCCC5)CC3)c2c1`, the Inhibition came to 21%.
